Assay results published in PubChem BioAssay (Tox21).
Where “and” joins values, the source holds several entries; their conditions need not be identical. Equal entries are not always repeated. A number with no mark means an inactive call. Inconclusive results are not listed. Calls of active or inactive are those of the source. Calls follow the shape of the dose curve; as a rule, active = well fitted curve in the direction sought with a large enough effect in the repeat runs; inconclusive = weak or mixed curves; inactive = no such curve, though single readings can be large; an effect the other way counts as inactive or inconclusive.
% is scaled to controls: 0 for no effect and ±100 for the full control effect; potency is read from the fitted curve at half-maximal effect.

Experiment: Caspase-3/7 induction in CHO-K1 cells by small molecules, qHTS cell viability counter screen (AID 1346979); also: nearly all actives have a fitted effect of over 35% in size
Conditions: CellTiter-Fluor fluorescence, 17 h; series mostly up to 92.4 µM; activity change, negative = cytotoxicity: at the top concentration
How it was run: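 In the same wells as the caspase read, viability of compound-treated wild-type CHO-K1 cells was assessed using CellTiter-Fluor, added after 16hr at 37C and measured by fluorescence following 1hr further incubation.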
For `CC(=O)OC(OC(C)=O)c1ccc([N+](=O)[O-])o1`, the Potency was 15.6 µM (active).
For `Cc1cc(Nc2ccc(O)cc2)ccc1N`, the Potency was 27.2 µM (active).
For `C(=C/c1ccccc1)/c1ccccc1`, the “activity change, negative = cytotoxicity” value was 6.59%.
With `COc1ccccc1OCCNCC(O)COc1cccc2[nH]c3ccccc3c12` (configuration not stated) the Potency was 29.8 µM (active).
With `Cc1nc(Nc2ncc(C(=O)Nc3c(C)cccc3Cl)s2)cc(N2CCN(CCO)CC2)n1` the Potency was 13.3 µM (active).
In the case of `c1cc[nH]c1`, the “activity change, negative = cytotoxicity” value was 9.13%.
In the case of `CCCCOc1ccc(C(=O)CCN2CCCCC2)cc1`, the Potency was 29.8 µM (active).
In the case of `NCCCCCCNCCCCCCN`, the “activity change, negative = cytotoxicity” value was -15.9%.
With `CCN=C1C=CC(=C(c2ccc(N(CC)CC)cc2)c2ccc(N(CC)CC)cc2)c2ccccc21` the Potency was 0.963 µM (active).
In the case of `CCCCOC(=O)C(C)CC` (configuration not stated), the “activity change, negative = cytotoxicity” value was -1.63%.
With `O=C[C@H](O)[C@H](O)[C@H](O)CO` the “activity change, negative = cytotoxicity” value was -3.34%.
`O=S(O)O` showed an activity change, negative = cytotoxicity of 9.18% [at 19 µM].
With `CN(C)c1ccc(N=Nc2ccccc2C(=O)O)cc1` the Potency was 9.69 µM (active).
For `CCCCCCOc1ccc(O)cc1`, the Potency was 61.1 µM (active).
In the case of `COc1cccc(O)c1`, the “activity change, negative = cytotoxicity” value was 11.2%.
With `COc1cccc(CCc2ccccc2OCC(CN(C)C)OC(=O)CCC(=O)O)c1` (configuration not stated) the “activity change, negative = cytotoxicity” value was -2.09% [at 42.5 µM].
With `CC1=C(/C=C/C(C)=C/C=C/C(C)=C/C(=O)Nc2ccc(O)cc2)C(C)(C)CCC1` the Potency was 44.4 µM (active) and 21.1 µM (active).
For `O=C1Nc2ccc(Cl)cc2[C@@](C#CC2CC2)(C(F)(F)F)O1`, the Potency was 21.1 µM (active).
For `CCCCCCCOC(=O)c1ccc(O)cc1`, the Potency was 61.2 µM (active) and 61.1 µM (active).
For `CC1CCCCC1`, the “activity change, negative = cytotoxicity” value was 2.91%.

Experiment: Caspase-3/7 induction in CHO-K1 cells by small molecules, qHTS assay (AID 1346980); also: nearly all actives have a fitted effect of over 15% in size
Conditions: CHO-K1 caspase-3/7 induction, Caspase-Glo luminescence, 17 h; series mostly up to 92.4 µM; caspase-3/7 activation: at the top concentration
How it was run: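 Wild-type cells were seeded at 1,500 per well and settled 5 hr at 37 C, 5% CO2, then exposed to DMSO-dissolved compounds for 17 hr. Caspase-Glo 3/7 reagent was added, and luminescence was read after 30min at room temperature.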
In the case of `Clc1cc(Cl)c(-c2c(Cl)c(Cl)cc(Cl)c2Cl)cc1Cl`, the “caspase-3/7 activation” value was -1.6% [at 42.5 µM].
For `CCCCCCCCCCCCOC(=O)c1cc(O)c(O)c(O)c1`, the Potency was “inactive”.
In the case of `C[C@H]1O[C@@H](O[C@H]2[C@@H](O)C[C@H](O[C@H]3[C@@H](O)C[C@H](O[C@H]4CC[C@@]5(C)[C@H](CC[C@@H]6[C@@H]5C[C@@H](O)[C@]5(C)[C@@H](C7=CC(=O)OC7)CC[C@]65O)C4)O[C@@H]3C)O[C@@H]2C)C[C@H](O)[C@@H]1O`, the Potency was “inactive”.
In the case of `CCCC(C)CCC(C)=O` (configuration not stated), the “caspase-3/7 activation” value was -0.646%.
In the case of `COc1cc(C(=O)NS(=O)(=O)c2ccccc2C)ccc1Cc1cn(C)c2ccc(NC(=O)OC3CCCC3)cc12`, the “caspase-3/7 activation” value was 0.822% [at 42.5 µM].
With `C=C1C(C)(C)[C@@]2(Cl)C(Cl)[C@]1(Cl)C(Cl)(Cl)C2(Cl)Cl` (some centres not stated) the Potency was 60 µM (active).
With `CCCCCCCCCCCCCC[n+]1ccccc1` the “caspase-3/7 activation” value was 4.06%.
With `CCCCCCC(C)OC(=O)COc1nc(F)c(Cl)c(N)c1Cl` (configuration not stated) the “caspase-3/7 activation” value was 0.873%.
With `c1cc(OCC2CO2)cc(OCC2CO2)c1` (configuration not stated) the “caspase-3/7 activation” value was 1.21%.
In the case of `CNC(=O)c1cc(Oc2ccc(NC(=O)Nc3ccc(Cl)c(C(F)(F)F)c3)cc2)ccn1`, the “caspase-3/7 activation” value was -3.32% [at 42.5 µM].
For `Brc1ccccc1-c1ccccc1`, the “caspase-3/7 activation” value was 4.52%.
For `COC(=O)NCCC[Si](OC)(OC)OC`, the “caspase-3/7 activation” value was -0.23%.
In the case of `O=C1OC(=O)c2cccc3cccc1c23`, the “caspase-3/7 activation” value was -1.03%.
With `CCN(CC)CCNc1ccc(CO)c2sc3ccccc3c(=O)c12` the “caspase-3/7 activation” value was 0.68% [at 42.5 µM].
For `CC(=O)OC(OC(C)=O)c1ccc([N+](=O)[O-])o1`, the “caspase-3/7 activation” value was -5.52%.
With `Cc1cc(Nc2ccc(O)cc2)ccc1N` the Potency was 21.6 µM (active).
With `C(=C/c1ccccc1)/c1ccccc1` the “caspase-3/7 activation” value was 0.0385%.
For `COc1ccccc1OCCNCC(O)COc1cccc2[nH]c3ccccc3c12` (configuration not stated), the “caspase-3/7 activation” value was 2.34% [at 42.5 µM].
For `Cc1nc(Nc2ncc(C(=O)Nc3c(C)cccc3Cl)s2)cc(N2CCN(CCO)CC2)n1`, the “caspase-3/7 activation” value was 12.8% [at 42.5 µM].
For `c1cc[nH]c1`, the “caspase-3/7 activation” value was 0.0471%.
For `CCCCOc1ccc(C(=O)CCN2CCCCC2)cc1`, the “caspase-3/7 activation” value was 10.4% [at 42.5 µM].
In the case of `NCCCCCCNCCCCCCN`, the “caspase-3/7 activation” value was -0.0183%.
For `CCN=C1C=CC(=C(c2ccc(N(CC)CC)cc2)c2ccc(N(CC)CC)cc2)c2ccccc21`, the “caspase-3/7 activation” value was -6.21%.
In the case of `CCCCOC(=O)C(C)CC` (configuration not stated), the “caspase-3/7 activation” value was -0.065%.
For `O=C[C@H](O)[C@H](O)[C@H](O)CO`, the “caspase-3/7 activation” value was -0.119%.
In the case of `O=S(O)O`, the caspase-3/7 activation was 0.497% [at 19 µM].
For `CN(C)c1ccc(N=Nc2ccccc2C(=O)O)cc1`, the “caspase-3/7 activation” value was -6.51%.
In the case of `CCCCCCOc1ccc(O)cc1`, the “caspase-3/7 activation” value was -0.801%.
With `COc1cccc(CCc2ccccc2OCC(CN(C)C)OC(=O)CCC(=O)O)c1` (configuration not stated) the “caspase-3/7 activation” value was -0.127% [at 42.5 µM].
With `O=C1Nc2ccc(Cl)cc2[C@@](C#CC2CC2)(C(F)(F)F)O1` the “caspase-3/7 activation” value was 8.79% [at 42.5 µM].
With `CCCCCCCOC(=O)c1ccc(O)cc1` the Potency was “inactive”.
For `CC1CCCCC1`, the “caspase-3/7 activation” value was -0.164%.
